Experimental findings from PubChem BioAssay (NCI) are described below.

Test in all cases: NCI-60 one-dose screen, 48 h (100 = growth as untreated, 0 = no growth, -100 = all killed)
Holding throughout (conditions): 10 µM unless noted

Assay [1] has as its system NCI-H23 lung.
For assay [2], the system named is NCI-H226 lung.
The subject of assay [3] is NCI-H322M lung.
Assay [4] relates to HOP-62 NSCLC.
Assay [5] deals with NCI-H460 lung.
For assay [6], the system named is HOP-92 NSCLC.
Assay [7] concerns NCI-H522 lung.
Assay [8] has as its system A549/ATCC NSCLC.
Assay [9] deals with 786-0 renal.
For assay [10], the system named is COLO 205 colon.
The subject of assay [11] is DU-145 prostate.
The test system of assay [12] is K-562 leukemia.
Assay [13] relates to MALME-3M melanoma.
Assay [14] relates to MDA-MB-231 breast.
The subject of assay [15] is RXF 393 renal.
The test system of assay [16] is SF-268 CNS.
Assay [17] has as its system SF-295 CNS.
Assay [18] concerns SF-539 CNS.
For assay [19], the system named is UACC-257 melanoma.
Assay [20] concerns M14 melanoma.

Compounds without any hit were thinned out: in the full panel of roughly 83,000, 20% have a hit.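 Growth was measured after 48 h exposure to one concentration of compound in 96-well plates. Values under 10 count as active.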 A number with no mark means an inactive call. The source made the active and inactive calls.

For `O=C(c1ccccc1)c1c(/C=C/c2ccccc2)c2ccccc2[nH]c1=O`, the growth in assay [1] was 94.2%; in assay [2], 89.9%; in assay [3], 82.8%; in [4], 87.1%; in assay [5], 114%; in assay [6], 73%. Also, the growth was 83.4% in assay [7]; 93.5% in assay [8]; 92.2% in assay [9]; 110% in assay [10]; 115% in [11]; 82.4% in assay [12]. Besides, the growth in assay [13] is 98.3%; in assay [14], 101%; in assay [15], 78.9%; in [16] it was 86.2%; in [17], 95.6%; in assay [18], 99.2%. Moreover, the growth in [19] is 95.6%; in assay [20], 107%.
On to `ClC(Cl)c1nc(-c2cccnc2)n2nc(-c3ccccc3)cc2n1`, for which the growth in [1] is -39.3% (active); in assay [2], 66.2%; in assay [3], 46.2%; in assay [4], 5.17% (active); in assay [5], -32.5% (active); in [6], -0.78% (active). Also, the growth in [7] was -20.3% (active); in assay [8], -16.8% (active); in [9] it was 82.3%; in [10], -52.6% (active); in [11], -21.7% (active); in assay [12] it was 6.07% (active). The growth in [13] is -4.43% (active); in [14], 17.3%; in assay [15], -51% (active); in [16] it was 23%; in [17], 0.57% (active); in assay [18], 60.8%. Further, the growth was 96.4% in assay [19] and 71% in assay [20].
For the molecule `O=[N+]([O-])c1cccc(-c2nc3sccn3c2-c2ccnc(NCCCNS(=O)(=O)c3ccc(Cl)cc3)n2)c1`, the growth in assay [1] was 42.8%; in assay [2], 44.2%; in [3], 78.5%; in [4], 84%; in assay [5], 57.4%; in assay [6] it was 67.2%. In addition, the growth in assay [7] is 28.4%; in assay [8], 43.1%; in assay [9], 78.7%; in assay [10], 49.2%; in assay [11] it was 64.2%; in assay [12] it was 26.6%. Also, the growth in assay [13] was 62.8%; in assay [14], 70.8%; in assay [15], 77.9%; in [16], 69.7%; in assay [17], 37.2%; in [18] it was 84.9%. In addition, the growth in assay [19] is 47.7%; in assay [20] it was 47%.
In the case of `CC(C)(C)n1cc(-c2ccnc(NCCNS(=O)(=O)c3ccc(F)cc3)c2)c(-c2cccc(O)c2)n1`, the growth is 58.2% in assay [1]; 50.4% in assay [2]; 72.3% in [3]; 78.9% in assay [4]; 29.8% in assay [5]; 58.3% in assay [6]. Besides, the growth in [7] was 50.4%; in assay [8] it was 47.5%; in assay [9], 26%; in assay [10], -2.98% (active); in assay [11], 74.9%; in [12], 15.4%. In addition, the growth in [13] was 53.5%; in assay [14], 41%; in assay [15], 60%; in assay [16] it was 54.7%; in [17] it was 42.5%; in assay [18] it was 58.3%. Also, the growth was 64.9% in [19] and 46.2% in assay [20].
Consider `COc1cccc(-c2nc3sccn3c2-c2ccnc(NCCCNS(=O)(=O)c3ccc(C(F)(F)F)cc3)c2)c1`, for which the growth was 70.4% in assay [1]; 59.4% in assay [2]; 79.4% in assay [3]; 91.3% in assay [4]; 52.4% in [5]; 68.9% in assay [6]. Moreover, the growth in [7] was 68.4%; in assay [8], 44.1%; in assay [9], 58.6%; in [10] it was 70.2%; in assay [11], 65.4%; in assay [12], 28.1%. In addition, the growth is 86.4% in [13]; 62.1% in [14]; 65.6% in [15]; 45.9% in assay [16]; 44.3% in assay [17]; 55.1% in assay [18]. In addition, the growth in [19] was 61.7%; in assay [20], 47.7%.
Consider `O=C1NN(C(=O)c2ccc(Cl)cc2)C(c2ccccc2)=N/C1=C\c1ccc(F)cc1`, for which the growth in assay [1] was 84%; in assay [2], 92.1%; in assay [3], 89.7%; in assay [4], 99.1%; in assay [5], 94.6%; in assay [6] it was 83.5%. Also, the growth in assay [7] is 96.5%; in [8], 87.5%; in assay [9], 76.5%; in [10] it was 109%; in [11] it was 112%; in [12], 83.2%. Moreover, the growth in assay [13] was 85.6%; in [14], 68%; in assay [15], 84.2%; in [16], 105%; in [17], 72.9%; in [18], 84.8%. The growth is 102% in assay [19] and 86.2% in assay [20].
On to `CCCCNC(=O)Oc1ccc(/C(=C(\C)c2ccccc2)c2ccc(OCCN(CC)CC)cc2)cc1`, for which the growth was 77.5% in assay [1]; 85.4% in assay [2]; 86.3% in assay [3]; 88.2% in assay [4]; 56.1% in assay [5]; 43.3% in assay [6]. The growth is 53.4% in assay [7]; 62.2% in assay [8]; 67.3% in [9]; 58.5% in [10]; 89.3% in [11]; 8.28% (active) in assay [12]. The growth in assay [13] was 76.1%; in assay [14], 103%; in assay [15], 52.8%; in [16] it was 68.5%; in assay [17], 91.1%; in assay [18] it was 48.3%. The growth is 19.3% in assay [19] and 6.41% (active) in assay [20].
`CC(C)c1ccc2occ(C=C3C(=O)NC(=O)NC3=O)c(=O)c2c1`: the growth in assay [1] was 97.5%; in assay [2] it was 106%; in assay [3] it was 116%; in assay [4], 101%; in assay [5], 102%; in [6], 63%. Moreover, the growth was 88.7% in [7]; 100% in assay [8]; 91.6% in [9]; 117% in assay [10]; 109% in [11]; 72.7% in assay [12]. For the same molecule, the growth in assay [13] is 93.7%; in [14], 98.9%; in [15], 87.4%; in assay [16], 89.3%; in [17], 119%; in [18], 121%. For the same molecule, the growth in assay [19] is 96.1%; in [20] it was 91.3%.
